Assays:
Test in all cases: log2 ratio of Biotin-Ahx-Ub-VS probe labelling (fragment/DMSO); higher = less target engagement (more negative = stronger competition), active = hit call of the paper (q ≤ 0.05, log2 ratio ≤ -1)
Conditions in all cases: compound concentration: 200 uM; treatment time: 3 h
USP19 = molecular target: T1, USP19 (UniProt O94966)
T1 sequence (whole entry): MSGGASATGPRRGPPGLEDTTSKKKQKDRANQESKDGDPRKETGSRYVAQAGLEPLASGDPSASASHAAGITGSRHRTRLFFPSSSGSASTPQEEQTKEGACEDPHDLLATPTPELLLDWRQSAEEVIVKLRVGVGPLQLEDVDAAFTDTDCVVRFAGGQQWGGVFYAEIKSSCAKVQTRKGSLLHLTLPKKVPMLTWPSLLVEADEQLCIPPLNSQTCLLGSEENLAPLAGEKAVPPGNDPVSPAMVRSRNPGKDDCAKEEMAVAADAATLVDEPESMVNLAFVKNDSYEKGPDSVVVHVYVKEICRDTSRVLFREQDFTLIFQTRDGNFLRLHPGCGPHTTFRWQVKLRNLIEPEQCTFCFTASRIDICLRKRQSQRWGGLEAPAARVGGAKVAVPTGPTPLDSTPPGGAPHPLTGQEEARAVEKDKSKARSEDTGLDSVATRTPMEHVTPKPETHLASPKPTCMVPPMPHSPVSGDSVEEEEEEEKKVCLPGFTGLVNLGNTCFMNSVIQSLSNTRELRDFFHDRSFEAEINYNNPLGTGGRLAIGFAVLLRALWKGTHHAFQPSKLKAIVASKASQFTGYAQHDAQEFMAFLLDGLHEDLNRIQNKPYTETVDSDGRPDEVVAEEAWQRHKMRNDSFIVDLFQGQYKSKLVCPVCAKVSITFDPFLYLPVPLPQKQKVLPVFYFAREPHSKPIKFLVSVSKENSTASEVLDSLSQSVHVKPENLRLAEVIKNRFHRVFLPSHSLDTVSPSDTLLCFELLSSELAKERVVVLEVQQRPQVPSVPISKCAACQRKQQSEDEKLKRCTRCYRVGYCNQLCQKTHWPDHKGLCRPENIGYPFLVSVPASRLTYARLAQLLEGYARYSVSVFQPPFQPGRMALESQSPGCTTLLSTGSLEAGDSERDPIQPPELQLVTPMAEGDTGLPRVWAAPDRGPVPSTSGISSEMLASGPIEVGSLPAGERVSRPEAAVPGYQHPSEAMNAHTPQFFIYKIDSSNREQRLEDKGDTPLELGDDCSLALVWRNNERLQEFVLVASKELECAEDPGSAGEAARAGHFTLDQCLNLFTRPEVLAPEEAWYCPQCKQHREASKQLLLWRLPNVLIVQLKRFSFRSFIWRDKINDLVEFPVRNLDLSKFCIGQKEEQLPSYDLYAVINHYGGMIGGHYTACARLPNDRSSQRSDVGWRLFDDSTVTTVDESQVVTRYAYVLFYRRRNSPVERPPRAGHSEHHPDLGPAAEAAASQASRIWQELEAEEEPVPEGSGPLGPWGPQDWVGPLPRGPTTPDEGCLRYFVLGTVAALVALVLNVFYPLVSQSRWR
Method in brief: (§1)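 HEK293T lysate, 495 µg per sample in Tris/CHAPS/IGEPAL buffer with protease inhibitors, was treated in triplicate with fragment at 200 µM or vehicle for 3 h and then with Biotin-Ahx-Ub-VS at 0.5 µM final for 1 h. Labelled DUBs were NeutrAvidin-enriched, digested with LysC and trypsin, and run by diaPASEF LC-MS/MS. Spectronaut label-free quantities were global-median-normalised, and values are average log2 fragment/vehicle ratios by unpaired t-test on proteins with ≥2 unique peptides.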

USP22 = molecular target: T2, USP22 (UniProt Q9UPT9)
T2 sequence (whole entry): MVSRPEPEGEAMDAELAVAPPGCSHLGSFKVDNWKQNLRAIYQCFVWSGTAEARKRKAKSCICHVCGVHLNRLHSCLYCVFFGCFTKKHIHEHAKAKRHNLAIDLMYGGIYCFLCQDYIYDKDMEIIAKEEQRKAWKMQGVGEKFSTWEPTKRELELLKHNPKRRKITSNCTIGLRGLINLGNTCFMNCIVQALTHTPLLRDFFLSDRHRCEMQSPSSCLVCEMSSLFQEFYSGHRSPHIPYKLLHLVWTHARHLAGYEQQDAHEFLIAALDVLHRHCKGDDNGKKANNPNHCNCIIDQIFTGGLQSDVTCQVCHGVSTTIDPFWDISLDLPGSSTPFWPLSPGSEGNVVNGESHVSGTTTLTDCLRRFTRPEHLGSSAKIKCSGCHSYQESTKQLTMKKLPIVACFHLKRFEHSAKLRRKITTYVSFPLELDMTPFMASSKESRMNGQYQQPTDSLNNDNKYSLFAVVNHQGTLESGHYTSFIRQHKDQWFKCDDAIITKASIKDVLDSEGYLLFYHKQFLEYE
Method in brief: as §1

USP24 = USP24 (UniProt Q9UPU5)
USP24, sequence (Q9UPU5 whole entry): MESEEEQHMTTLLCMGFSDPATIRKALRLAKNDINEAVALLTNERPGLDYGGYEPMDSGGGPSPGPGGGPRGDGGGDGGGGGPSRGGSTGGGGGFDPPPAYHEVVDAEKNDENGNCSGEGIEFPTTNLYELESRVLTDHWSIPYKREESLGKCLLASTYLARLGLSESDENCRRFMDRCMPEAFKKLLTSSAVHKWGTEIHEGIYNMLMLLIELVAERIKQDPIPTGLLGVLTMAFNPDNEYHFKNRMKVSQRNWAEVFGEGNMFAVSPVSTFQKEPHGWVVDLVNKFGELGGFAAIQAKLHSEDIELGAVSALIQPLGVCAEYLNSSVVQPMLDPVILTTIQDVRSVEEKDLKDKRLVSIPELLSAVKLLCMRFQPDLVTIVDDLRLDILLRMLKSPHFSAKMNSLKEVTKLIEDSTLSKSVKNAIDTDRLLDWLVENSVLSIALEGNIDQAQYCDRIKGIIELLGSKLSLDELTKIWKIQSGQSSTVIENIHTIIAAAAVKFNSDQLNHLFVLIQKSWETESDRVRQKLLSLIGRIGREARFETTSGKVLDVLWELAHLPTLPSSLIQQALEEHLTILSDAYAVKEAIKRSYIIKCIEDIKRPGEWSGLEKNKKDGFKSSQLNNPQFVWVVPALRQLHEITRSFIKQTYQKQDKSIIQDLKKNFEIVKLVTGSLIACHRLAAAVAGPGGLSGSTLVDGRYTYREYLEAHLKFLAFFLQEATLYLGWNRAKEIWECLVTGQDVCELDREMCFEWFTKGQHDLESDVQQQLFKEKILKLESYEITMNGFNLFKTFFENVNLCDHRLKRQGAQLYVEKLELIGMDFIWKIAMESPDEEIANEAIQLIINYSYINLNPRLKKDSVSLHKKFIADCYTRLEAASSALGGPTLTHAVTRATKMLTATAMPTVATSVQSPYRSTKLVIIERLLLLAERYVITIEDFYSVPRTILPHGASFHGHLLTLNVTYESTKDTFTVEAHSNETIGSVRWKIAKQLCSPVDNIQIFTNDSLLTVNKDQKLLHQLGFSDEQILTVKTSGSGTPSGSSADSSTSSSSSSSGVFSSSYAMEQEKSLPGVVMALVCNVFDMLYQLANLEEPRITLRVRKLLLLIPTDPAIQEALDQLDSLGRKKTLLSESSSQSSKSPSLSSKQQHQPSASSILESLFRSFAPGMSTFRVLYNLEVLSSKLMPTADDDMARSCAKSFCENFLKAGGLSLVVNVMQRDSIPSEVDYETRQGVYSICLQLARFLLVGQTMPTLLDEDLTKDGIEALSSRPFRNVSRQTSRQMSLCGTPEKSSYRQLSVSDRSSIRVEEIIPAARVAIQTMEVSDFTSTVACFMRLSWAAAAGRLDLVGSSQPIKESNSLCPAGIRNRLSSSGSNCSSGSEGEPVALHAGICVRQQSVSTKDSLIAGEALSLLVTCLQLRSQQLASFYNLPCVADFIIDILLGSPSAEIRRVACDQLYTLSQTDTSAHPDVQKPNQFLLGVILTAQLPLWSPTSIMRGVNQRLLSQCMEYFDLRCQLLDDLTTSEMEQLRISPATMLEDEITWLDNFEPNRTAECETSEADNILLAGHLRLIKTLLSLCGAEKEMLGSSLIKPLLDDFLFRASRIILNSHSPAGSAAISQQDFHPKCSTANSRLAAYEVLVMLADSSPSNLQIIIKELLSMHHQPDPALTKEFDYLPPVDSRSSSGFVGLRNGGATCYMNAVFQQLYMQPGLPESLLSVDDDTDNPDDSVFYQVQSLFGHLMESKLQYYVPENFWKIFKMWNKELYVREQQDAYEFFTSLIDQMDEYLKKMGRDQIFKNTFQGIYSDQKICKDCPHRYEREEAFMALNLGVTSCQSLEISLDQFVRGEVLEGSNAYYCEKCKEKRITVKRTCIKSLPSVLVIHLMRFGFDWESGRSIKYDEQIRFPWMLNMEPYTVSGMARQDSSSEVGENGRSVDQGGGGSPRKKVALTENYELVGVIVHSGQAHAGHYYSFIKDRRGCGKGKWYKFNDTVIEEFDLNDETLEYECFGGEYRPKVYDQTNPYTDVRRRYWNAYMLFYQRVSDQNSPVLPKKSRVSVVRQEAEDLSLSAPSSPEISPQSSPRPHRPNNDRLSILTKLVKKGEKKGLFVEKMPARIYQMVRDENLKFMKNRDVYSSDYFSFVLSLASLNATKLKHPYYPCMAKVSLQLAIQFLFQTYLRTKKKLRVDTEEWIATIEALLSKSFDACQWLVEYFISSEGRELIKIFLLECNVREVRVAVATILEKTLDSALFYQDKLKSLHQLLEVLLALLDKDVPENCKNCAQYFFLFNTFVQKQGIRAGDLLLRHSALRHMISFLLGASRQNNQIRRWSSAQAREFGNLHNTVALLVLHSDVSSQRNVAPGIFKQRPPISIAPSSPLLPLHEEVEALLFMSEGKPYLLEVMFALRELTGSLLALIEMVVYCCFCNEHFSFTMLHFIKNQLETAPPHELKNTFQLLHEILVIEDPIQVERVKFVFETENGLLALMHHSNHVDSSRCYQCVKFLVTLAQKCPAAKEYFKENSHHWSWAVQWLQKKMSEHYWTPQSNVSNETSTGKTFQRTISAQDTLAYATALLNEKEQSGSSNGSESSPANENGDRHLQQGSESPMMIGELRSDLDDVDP
Method in brief: as §1

USP25 = molecular target: T3, USP25 (UniProt Q9UHP3)
T3 sequence (whole entry): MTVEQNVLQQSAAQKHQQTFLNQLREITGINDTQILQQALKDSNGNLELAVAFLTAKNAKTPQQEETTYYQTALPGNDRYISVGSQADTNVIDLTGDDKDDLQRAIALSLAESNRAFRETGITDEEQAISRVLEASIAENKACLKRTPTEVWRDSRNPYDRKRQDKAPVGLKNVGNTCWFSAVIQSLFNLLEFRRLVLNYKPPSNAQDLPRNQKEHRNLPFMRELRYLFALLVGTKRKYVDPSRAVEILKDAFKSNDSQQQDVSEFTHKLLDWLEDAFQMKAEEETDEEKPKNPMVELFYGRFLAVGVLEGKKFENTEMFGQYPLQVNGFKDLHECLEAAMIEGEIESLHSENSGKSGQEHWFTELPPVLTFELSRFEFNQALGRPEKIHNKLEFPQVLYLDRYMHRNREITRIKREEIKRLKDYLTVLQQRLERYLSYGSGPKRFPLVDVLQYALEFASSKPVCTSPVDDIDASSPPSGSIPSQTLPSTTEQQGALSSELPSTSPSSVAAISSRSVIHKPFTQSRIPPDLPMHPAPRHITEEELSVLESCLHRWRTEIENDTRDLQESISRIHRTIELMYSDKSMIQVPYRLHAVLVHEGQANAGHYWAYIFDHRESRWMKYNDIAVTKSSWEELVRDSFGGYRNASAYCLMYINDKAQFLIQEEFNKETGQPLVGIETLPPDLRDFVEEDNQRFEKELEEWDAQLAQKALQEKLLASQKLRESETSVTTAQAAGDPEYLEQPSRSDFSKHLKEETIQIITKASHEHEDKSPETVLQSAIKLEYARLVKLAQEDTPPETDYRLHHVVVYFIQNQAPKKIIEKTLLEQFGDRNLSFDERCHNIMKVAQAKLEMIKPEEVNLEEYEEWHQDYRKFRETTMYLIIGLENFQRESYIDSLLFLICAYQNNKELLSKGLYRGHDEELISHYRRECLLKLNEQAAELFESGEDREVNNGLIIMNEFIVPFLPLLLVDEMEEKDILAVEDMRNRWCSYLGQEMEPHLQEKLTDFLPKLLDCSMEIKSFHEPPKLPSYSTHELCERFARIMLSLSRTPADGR
Method in brief: as §1

USP28 = molecular target: T4, USP28 (UniProt Q96RU2)
T4 sequence (whole entry): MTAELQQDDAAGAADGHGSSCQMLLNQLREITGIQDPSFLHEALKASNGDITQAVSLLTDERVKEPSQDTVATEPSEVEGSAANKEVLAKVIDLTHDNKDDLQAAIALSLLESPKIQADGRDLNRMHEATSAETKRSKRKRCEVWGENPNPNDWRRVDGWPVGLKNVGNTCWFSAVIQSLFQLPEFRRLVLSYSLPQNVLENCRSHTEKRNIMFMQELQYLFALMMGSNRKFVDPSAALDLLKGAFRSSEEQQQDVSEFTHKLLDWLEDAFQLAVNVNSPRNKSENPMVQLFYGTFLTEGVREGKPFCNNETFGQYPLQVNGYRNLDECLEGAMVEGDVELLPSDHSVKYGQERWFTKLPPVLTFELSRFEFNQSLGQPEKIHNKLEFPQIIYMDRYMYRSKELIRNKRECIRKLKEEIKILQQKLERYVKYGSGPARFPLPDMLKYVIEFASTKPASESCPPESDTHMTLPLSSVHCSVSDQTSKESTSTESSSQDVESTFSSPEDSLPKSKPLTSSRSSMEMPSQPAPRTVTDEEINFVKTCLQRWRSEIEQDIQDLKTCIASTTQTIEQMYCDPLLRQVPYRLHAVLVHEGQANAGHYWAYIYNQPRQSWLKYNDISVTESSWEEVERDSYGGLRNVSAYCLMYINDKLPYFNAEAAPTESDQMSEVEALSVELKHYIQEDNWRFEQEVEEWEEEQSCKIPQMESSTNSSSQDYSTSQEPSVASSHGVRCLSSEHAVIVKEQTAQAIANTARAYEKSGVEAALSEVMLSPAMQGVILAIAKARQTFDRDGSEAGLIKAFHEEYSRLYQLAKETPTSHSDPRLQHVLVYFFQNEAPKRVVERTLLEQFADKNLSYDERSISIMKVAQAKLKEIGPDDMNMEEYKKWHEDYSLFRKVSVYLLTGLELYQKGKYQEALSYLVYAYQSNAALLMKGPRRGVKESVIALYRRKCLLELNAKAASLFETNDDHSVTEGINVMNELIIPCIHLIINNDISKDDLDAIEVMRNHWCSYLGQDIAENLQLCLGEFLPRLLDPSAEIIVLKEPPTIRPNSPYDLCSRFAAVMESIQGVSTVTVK
Method in brief: as §1

Measured: log2 ratio of Biotin-Ahx-Ub-VS probe labelling

O=C(CCl)NCc1cccc(N2CCCC2=O)c1
inactive: USP19 0.025 | USP22 0.303 | USP24 0.00291 | USP25 -0.383 | USP28 -0.252
